Reference: PubChem BioAssay (NCI)
The panel holds about 79,000 compounds, 15% with a hit somewhere; the sample as a whole holds those more often. Active and inactive are the calls of the source. Rule as the data show it: active = growth inhibition above about 70%; inactive = the rest.

Key:
[1] = NCI Yeast Anticancer Drug Screen. Data for the rad50 strain (AID 155);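 also: 0% = growth of vehicle-only cultures of the same strain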; details: S. cerevisiae rad50 strain growth inhibition, hits give high values
Procedure, shortened: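 DNA repair mutant yeast, compound exposure, growth read-out; inhibition is taken relative to vehicle.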

[2] = NCI Yeast Anticancer Drug Screen. Data for the mec2-1 strain (AID 157); details: S. cerevisiae mec2-1 strain, hits give high values
Procedure, shortened: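 Growth inhibition is read against vehicle-treated controls after compound exposure of the mec2-1 yeast strain, which is defective in DNA damage repair or cell cycle control.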

[3] = NCI Yeast Anticancer Drug Screen. Data for the sgs1 mgt1 strain (AID 161);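 also: 0% = growth of cultures given vehicle only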; details: S. cerevisiae sgs1 mgt1 strain, hits give high values
Procedure, shortened: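 This yeast growth screen uses a strain with defined DNA-repair lesions; compound-treated growth is compared with vehicle-treated growth.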

[4] = NCI Yeast Anticancer Drug Screen. Data for the cln2 rad14 strain (AID 165);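 also: 0% = growth equal to vehicle treated cultures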; details: S. cerevisiae cln2 rad14 strain, hits give high values
Procedure, shortened: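 Growth inhibition, relative to vehicle-treated controls, is the read-out. The test organism is a yeast strain with defined genetic alterations, cln2 rad14.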

[5] = NCI Yeast Anticancer Drug Screen. Data for the bub3 strain (AID 167); details: S. cerevisiae bub3 mutant strain, hits give high values
Procedure, shortened: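 In this screen, a yeast mutant lacking normal mitotic checkpoint function is challenged with compound. Relative growth versus vehicle gives the inhibition value.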

[6] = NCI Yeast Anticancer Drug Screen. Data for the mlh1 rad18 strain (AID 175); details: S. cerevisiae mlh1 rad18 strain growth inhibition, hits give high values
Procedure, shortened: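 Cells of a genetically altered yeast strain, deficient in DNA damage repair, were treated with compound. Their growth was then compared with that of vehicle-treated cultures to give inhibition.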

[7] = at 5.0 µM (retest, dose inferred, filed as 0.5)
[8] = at 50.0 µM (retest, dose inferred, filed as 5.0)

Measured: growth inhibition

O=C(NOC(=O)c1ccccc1)c1ccccc1
active: [1]; [7] 93% | [1]; [8] 98% | [1]; at 50.0 µM 99.3% | [2]; [8] 99% | [2]; at 50.0 µM 99.5% | [3]; [7] 82% | [3]; [8] 99% | [3]; at 50.0 µM 99.5% | [4]; [8] 99% | [4]; at 50.0 µM 99.3% | [5]; [8] 99% | [5]; at 50.0 µM 99.3% | [6]; [7] 93% | [6]; [8] 99% | [6]; at 50.0 µM 99.3%
inactive: [2]; [7] 64% | [4]; [7] 31% | [5]; [7] 65%

Nc1cccc2cccc([N+](=O)[O-])c12
inactive: [1]; [7] -142% | [1]; [8] -39% | [1]; at 50.0 µM 10.8% | [2]; [7] -47% | [2]; [8] -40% | [2]; at 50.0 µM 11.4% | [3]; [7] -52% | [3]; [8] 1% | [3]; at 50.0 µM 16% | [4]; [7] -63% | [4]; [8] -10% | [4]; at 50.0 µM 62% | [5]; [7] -74% | [5]; [8] -86% | [5]; at 50.0 µM -19.9% | [6]; [7] -130% | [6]; [8] -68% | [6]; at 50.0 µM 21.4%

CCOC(=O)/C(=C\c1ccc2ccccc2c1)P(=O)(OCC)OCC
active: [1]; at 50.0 µM 78.2% | [2]; [8] 81% | [2]; at 50.0 µM 79.5% | [3]; at 50.0 µM 72% | [5]; [8] 88% | [5]; at 50.0 µM 74% | [6]; [8] 88%
inactive: [1]; [7] -3% | [1]; [8] 59% | [2]; [7] 3% | [3]; [7] 9% | [3]; [8] 66% | [4]; [7] 30% | [4]; [8] 69% | [4]; at 50.0 µM 65.4% | [5]; [7] 29% | [6]; [7] 17% | [6]; at 50.0 µM 59.3%

O=C(c1ccccc1)C(Br)C(Br)c1ccccc1 (configuration not stated)
active: [1]; [8] 96% | [1]; at 50.0 µM 97.7% | [2]; [8] 98% | [2]; at 50.0 µM 98.8% | [3]; [8] 97% | [4]; [8] 84% | [5]; [8] 97% | [5]; at 50.0 µM 98.8% | [6]; [8] 95% | [6]; at 50.0 µM 97.2%
inactive: [1]; [7] 31% | [2]; [7] 27% | [3]; [7] 38% | [3]; at 50.0 µM 43.2% | [4]; [7] 18% | [4]; at 50.0 µM 39.8% | [5]; [7] 22% | [6]; [7] 43%

O=[N+]([O-])/C(=C/c1ccccc1)c1ccccc1
active: [1]; [7] 99% | [1]; [8] 99% | [1]; at 50.0 µM 99.6% | [2]; [7] 100% | [2]; [8] 99% | [2]; at 50.0 µM 99.7% | [3]; [7] 99% | [3]; [8] 97% | [3]; at 50.0 µM 99.7% | [4]; [7] 99% | [4]; [8] 99% | [4]; at 50.0 µM 98.7% | [5]; [7] 100% | [5]; [8] 99% | [5]; at 50.0 µM 99.5% | [6]; [7] 99% | [6]; [8] 99% | [6]; at 50.0 µM 99.5%

Oc1ccc(Nc2ccc3ccccc3c2)cc1
active: [1]; [8] 97% | [1]; at 50.0 µM 97.5% | [2]; [8] 98% | [2]; at 50.0 µM 98.5% | [3]; [8] 98% | [3]; at 50.0 µM 88.9% | [4]; [8] 98% | [4]; at 50.0 µM 97.5% | [5]; [8] 96% | [5]; at 50.0 µM 98% | [6]; [8] 98% | [6]; at 50.0 µM 97.6%
inactive: [1]; [7] 9% | [2]; [7] -5% | [3]; [7] 3% | [4]; [7] -5% | [5]; [7] -5% | [6]; [7] -1%

O=[N+]([O-])c1ccc(Oc2ccccc2Cl)c([N+](=O)[O-])c1
active: [1]; [8] 96% | [2]; [8] 95% | [3]; [8] 97% | [4]; [8] 86% | [5]; [8] 97% | [6]; [8] 97% | [6]; at 50.0 µM 72.7%
inactive: [1]; [7] 13% | [1]; at 50.0 µM 4.1% | [2]; [7] -25% | [2]; at 50.0 µM 38.1% | [3]; [7] 27% | [3]; at 50.0 µM 63.1% | [4]; [7] 3% | [4]; at 50.0 µM 17.9% | [5]; [7] 7% | [5]; at 50.0 µM 44.7% | [6]; [7] 29%

CCCCCCCCCCCCCCCc1ccc(C(=O)C[n+]2ccccc2)cc1
inactive: [1]; [7] 29% | [2]; [7] 23% | [3]; [7] 44% | [4]; [7] 22% | [4]; at 50.0 µM 54% | [5]; [7] 28% | [6]; [7] 32%
active: [1]; [8] 96% | [1]; at 50.0 µM 85.8% | [2]; [8] 98% | [2]; at 50.0 µM 89.7% | [3]; [8] 98% | [3]; at 50.0 µM 87.7% | [4]; [8] 81% | [5]; [8] 98% | [5]; at 50.0 µM 85.2% | [6]; [8] 97% | [6]; at 50.0 µM 83%

CC1=C(C2=C(C)C(=O)C(=O)c3cc(C)ccc32)c2ccc(C)cc2C(=O)C1=O
active: [1]; [7] 89% | [1]; [8] 98% | [1]; at 50.0 µM 86.7% | [2]; [7] 95% | [2]; [8] 99% | [2]; at 50.0 µM 91.5% | [3]; [7] 98% | [3]; [8] 99% | [3]; at 50.0 µM 91.8% | [4]; [7] 71% | [4]; [8] 98% | [4]; at 50.0 µM 89.8% | [5]; [7] 98% | [5]; [8] 99% | [5]; at 50.0 µM 90.9% | [6]; [7] 97% | [6]; [8] 99% | [6]; at 50.0 µM 91%
